From PubChem BioAssay (NCI)
Where “and” joins values, the source holds several entries; their conditions need not be identical. Identical values can stand only once. This is part of a sample that, as a whole, favours compounds with a hit. Of some 83,000 tested, about 20% had one in any assay.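 Single-concentration screen, 48 h exposure, 96-well plates. Endpoint: percent growth. Below 10 = active.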

Columns and labels:
Assay in all cases: NCI-60 one-dose screen, 48 h (100 = growth as untreated, 0 = no growth, -100 = all killed)
[1] = system: HCT-15 colon
[2] = system: HT29 colon
[3] = system: SNB-75 CNS
[4] = system: SNB-19 CNS
[5] = system: U251 CNS; settings: 10 µM unless noted
[6] = system: PC-3 prostate
[7] = system: SK-MEL-5 melanoma
[8] = system: UACC-62 melanoma
[9] = system: LOX IMVI melanoma; settings: 10 µM unless noted
[10] = system: SK-MEL-28 melanoma; settings: 10 µM unless noted
[11] = system: SK-MEL-2 melanoma
[12] = system: EKVX NSCLC; settings: 10 µM unless noted
[13] = system: SN12C renal
[14] = system: UO-31 renal
[15] = system: TK-10 renal; settings: 10 µM unless noted
[16] = system: ACHN renal
[17] = system: CAKI-1 renal
[18] = system: A498 renal
[19] = system: CCRF-CEM leukemia; settings: 10 µM unless noted
[20] = system: MOLT-4 leukemia

Measured: growth

CC1(C)CC(=O)NC1=O
inactive: [1]; 10 µM unless noted 110% | [2]; 10 µM unless noted 99.8% | [3]; 10 µM unless noted 82% | [4]; 10 µM unless noted 101% | [5] 101% | [6]; 10 µM unless noted 104% | [7]; 10 µM unless noted 100% | [8]; 10 µM unless noted 99.6% | [9] 95.9% | [10] 105% | [11]; 10 µM unless noted 99.2% | [12] 103% | [13]; 10 µM unless noted 101% | [14]; 10 µM unless noted 87.1% | [15] 91.8% | [16]; 10 µM unless noted 98.2% | [17]; 10 µM unless noted 93.5% | [18]; 10 µM unless noted 81.5% | [19] 95.6% | [20]; 10 µM unless noted 107%

O=c1ccn2c(n1)OC1CC2OC1COC(c1ccccc1)(c1ccccc1)c1ccccc1 (stereo not drawn)
inactive: [1]; 10 µM 97% | [1]; 100 µM 101% | [2]; 10 µM 108% | [2]; 100 µM 106% | [3]; 10 µM 107% | [3]; 100 µM 95.6% | [4]; 10 µM 111% | [4]; 100 µM 91.8% | [5] 89.2% [100 µM] | [6]; 10 µM 84.1% | [6]; 100 µM 63.1% | [7]; 10 µM 100% | [7]; 100 µM 28.5% | [8]; 10 µM 103% | [8]; 100 µM 44.5% | [9] 105% | [11]; 10 µM 113% | [11]; 100 µM 31.5% | [12] 96.3% [100 µM] | [13]; 10 µM 103% | [13]; 100 µM 69.2% | [14]; 10 µM 97% | [14]; 100 µM 89.9% | [15] 134% [100 µM] | [16]; 10 µM 92% | [16]; 100 µM 82.5% | [17]; 10 µM 102% | [17]; 100 µM 65.7% | [18]; 10 µM 116% | [18]; 100 µM 139% | [19] 81.8% [100 µM] | [20]; 10 µM 104% | [20]; 100 µM 74.4%

O=c1[nH]c(=O)n(C2OC(CO)C(O)C2O)cc1I (stereo not drawn)
inactive: [1]; 10 µM unless noted 114% and 107% | [2]; 10 µM unless noted 96.9% | [3]; 10 µM unless noted 91.6% and 87.6% | [4]; 10 µM unless noted 108% and 107% | [5] 99.1% and 111% | [6]; 10 µM unless noted 87.4% and 91.9% | [7]; 10 µM unless noted 101% and 113% | [8]; 10 µM unless noted 102% and 103% | [9] 98.9% and 92.4% | [10] 106% and 110% | [11]; 10 µM unless noted 124% | [12] 100% and 98.9% | [13]; 10 µM unless noted 94.8% and 99% | [14]; 10 µM unless noted 77.7% and 87.1% | [15] 102% and 125% | [16]; 10 µM unless noted 111% and 117% | [17]; 10 µM unless noted 95.9% and 97.9% | [18]; 10 µM unless noted 97.5% and 120% | [19] 95.5% | [20]; 10 µM unless noted 84.8% and 111%

O=[N+]([O-])c1ccc(NC2CCCCC2)nc1
inactive: [1]; 10 µM unless noted 106% and 102% | [2]; 10 µM unless noted 106% and 104% | [3]; 10 µM unless noted 102% and 96.9% | [4]; 10 µM unless noted 103% and 108% | [5] 107% and 101% | [6]; 10 µM unless noted 105% and 98% | [7]; 10 µM unless noted 112% and 106% | [8]; 10 µM unless noted 104% and 92.2% | [9] 94% | [10] 128% and 111% | [11]; 10 µM unless noted 104% and 107% | [12] 101% and 106% | [13]; 10 µM unless noted 104% and 108% | [14]; 10 µM unless noted 90% and 76.3% | [15] 103% and 101% | [16]; 10 µM unless noted 101% and 97.5% | [17]; 10 µM unless noted 96.7% and 95.7% | [18]; 10 µM unless noted 102% | [19] 103% and 96.3% | [20]; 10 µM unless noted 95.2% and 106%

O=[N+]([O-])c1ccc(N2CCN=N2)cc1
inactive: [1]; 10 µM unless noted 80% | [2]; 10 µM unless noted 88.4% | [3]; 10 µM unless noted 89.2% | [4]; 10 µM unless noted 94.7% | [5] 88.1% | [6]; 10 µM unless noted 73.8% | [7]; 10 µM unless noted 93.3% | [8]; 10 µM unless noted 68.7% | [9] 73.3% | [10] 93.7% | [11]; 10 µM unless noted 92.2% | [12] 85.7% | [13]; 10 µM unless noted 88.9% | [14]; 10 µM unless noted 64.3% | [15] 85.5% | [16]; 10 µM unless noted 64.9% | [17]; 10 µM unless noted 79.4% | [18]; 10 µM unless noted 72.3% | [19] 91.2% | [20]; 10 µM unless noted 90.8%
